# Shown are actives, neighbours in structure and some others; about 2.2% of the full set was active somewhere.
# VLA-4 inh – inhibition in a human VLA-4 binding assay | P13612 | VLA-4 expressing cells, ligand binding flow cytometry | inhibition, % (about 7 µM as worked out from the volumes in the protocol) | 330,000 compounds, 0.2% hits; in the data active means inhibition above about 50%
# MEKK3 PB1 HTS – modulators (inhibitors or enhancers) of MEK5 binding to human MEKK3 PB1 domain. bead-based flow cytometry, Alexa488-MEK5 binding to MEKK3; actives lie on both sides; 0 = blocked by unlabeled MEK5, 100 = vehicle. AID 1529. binding response (% of control), % at 10 µM. Q99759. 290,000 compounds, 1.4% hits;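 active means binding response more than 3 SD above or below the average of its plate-row segment, actives on both sides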;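 further: Alexa488 bead fluorescence after subtracting the streptavidin-only scavenger bead signal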
# MEKK2wt PB1 HTS – raises or lowers MEK5 binding to wildtype human MEKK2 PB1 domain; binding response (% of control), % at 10 µM; bead flow cytometry, Alexa488-MEK5 binding to MEKK2 WT; actives lie on both sides; Q9Y2U5; AID 1531; 290,000 compounds, 1.1% hits; in the data active means binding response below about 67% or above about 130%
# MEKK2 mut-MEK5 – signal of MEK5 binding to mutant human MEKK2 PB1 domain | 290,000 compounds, 0.35% hits | AID 1530 | bead flow cytometry, Alexa488-MEK5 binding to MEKK2 mutant | percent response, % at 10 µM; in the data active means percent response above about 24%, passing the limit was not always enough
# MEKK2wt confirm – raises or lowers MEK5 binding to wildtype human MEKK2, retest; 5,900 compounds, 2.4% hits; shares compounds with MEKK3 PB1 HTS; bead flow cytometry, Alexa488-MEK5 binding to MEKK2 WT; actives lie on both sides; binding response (% of control), % at 10 µM; AID 1892; in the data active means binding response below about 16% or above about 210%; inactive means in between
# MEKK2mut-MEK5 – signal of MEK5 binding to mutant human MEKK2, retest; 5,900 compounds, 2% hits; bead flow cytometry, Alexa488-MEK5 binding to MEKK2 mutant; shares compounds with MEKK3 PB1 HTS; percent response, % at 10 µM; in the data active means percent response mostly above about 71%, no sharp cut-off; inactive means mostly below about 38%;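 further: higher means compound restores mutant binding toward wildtype level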
# MEKK3-MEK5 inh – confirmation of inhibitors of MEK5 binding to human MEKK3. shares compounds with MEKK3 PB1 HTS. bead flow cytometry, Alexa488-MEK5 binding to MEKK3; active compounds read low. binding response (% of control), % at 10 µM. 5,900 compounds, 1.8% hits;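 active means binding response below 72% of control, or above a set upper limit, though filed actives all read lower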;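 further: 100% = DMSO only wells and 0% = binding blocked by excess unlabeled MEK5; lower values mean stronger disruption of MEK5 binding to MEKK3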
# Starred values were filed as active, the others as inactive; . = not tested or not shown; [ ] = another dose, or the depositor's remark.
SMILES,VLA-4 inh,MEKK3 PB1 HTS,MEKK2wt PB1 HTS,MEKK2 mut-MEK5,MEKK2wt confirm,MEKK2mut-MEK5,MEKK3-MEK5 inh
CCOC(=O)c1c(CSc2ccccc2)n(C)c2cc(Br)c(OCC(O)CNC(CO)(CO)CO)cc12 (configuration not stated),-33,69*[inhibitor],95,-10,162,35,106
CCOC(=O)c1cnc2cc(C)nn2c1-c1ccccc1,18,101,101,0,.,.,.
CCC1(C)NC(=O)N(CC(=O)NCC(=O)Nc2c(C)cc(C)cc2C)C1=O (configuration not stated),-1,.,.,.,.,.,.
O=c1c(C=NCCN2CCNCC2)c(-c2ccccc2)[nH]n1-c1ccc([N+](=O)[O-])cc1,13,118,179*,31,142,45,107
COc1ccc(N2CCC(CNC(=O)Nc3cccc(OC)c3)C2)cc1 (configuration not stated),3,99,100,2,.,.,.
N=Nc1c(O)n(CC(=O)Nc2ccccc2)c2ccccc12,16,102,108,2,.,.,.
CN1CCC/C1=C/C=C1\SC(=S)NC1=O,2,151*,112,1,103,-2,105
NC1=NN=C(c2ccc3c(c2)OCCO3)CS1,3,1.0*[inhibitor],1.0*[inhibitor],-84,94,-8,96
COc1ccc(S(=O)(=O)N2CCC(C(=O)N3CCCCC3)CC2)cc1OC,25,130*,121,6,98,9,102
FC(F)(F)c1cccc(NC(=S)N(CCCN2CCCC2)Cc2cccn2Cc2ccc(Cl)cc2)c1,17,93,243*,6,259*,64,104
N=c1c(C(=O)NC2CCCCC2)cc2c(=O)n3ccccc3nc2n1CCc1ccccc1,0,99,105,10,.,.,.
COc1cc(/C=N/OCC(=O)Nc2ccc(OC(F)F)cc2)ccc1OCc1ccccc1,6,135*,108,-1,99,-7,101
COc1ccc(N2C(=O)/C(=C/c3ccc([N+](=O)[O-])cc3)N=C2C)cc1,-4,93,81,-13,.,.,.
O=S1(=O)CC(O)C(NCc2cccnc2)C1 (configuration not stated),28,82*[inhibitor],89,-11,100,-2,103
CC1(OC(=O)CCc2ccccc2)C(=O)C=C2C=C(c3ccc(C#N)cc3)N(Cc3ccccc3)C=C2C1=O (configuration not stated),-11,102,93,-15,.,.,.
CN(Cc1ccccc1)C(=O)Cn1c(=O)c2cccn2c2cccnc21,2,104,105,4,.,.,.
O=C(CSCc1ccccc1)N=Nc1c(O)[nH]c2ccccc12,6,103,102,-1,.,.,.
O=C(NCC1CCCO1)c1nn2c(C(F)(F)F)cc(-c3ccc(Br)o3)nc2c1Br (configuration not stated),-3,103,93,-2,.,.,.
CC1(C)CC(O)(CNCc2ccc3c(c2)OCO3)CCO1 (configuration not stated),-7,2.0*[inhibitor],3.0*[inhibitor],-14,94,-7,94
COCC(C)NS(=O)(=O)c1ccc(NC(=O)c2ccccn2)cc1 (configuration not stated),0,93,92,4,.,.,.
CCOc1ccccc1C(=O)Nc1cc(C)ccc1NC(=O)c1ccco1,5,102,104,7,.,.,.
CCCC(=O)NC(=S)Nc1nc(-c2ccc(OC)cc2)cs1,6,137*,104,1,100,1,109
COc1ccc(OCc2nc3c4cc(OC)c(OC)cc4nc(=S)n3[nH]2)cc1,1,128*,106,1,105,4,105
Cc1cc(C)n2nc(-c3ccsc3-n3c(C)ccc3C)cc2n1,-124,94,9.0*[inhibitor],1,96,3,103
O=C(O)/C=C/C(=O)N1CCN(c2cccc(Cl)c2)CC1,9,129*,116,1,111,6,104
COc1ccc(N2CCC(CNC(=O)Nc3ccc(Cl)cc3)C2)cc1 (configuration not stated),-45,141*,142,7,106,2,100
Cc1nn(C)c(Nc2ccc(Br)cc2)c1Br,-22,101,.,271*,99,-3,98
CCC(C)N(C)C1CCN(C(=S)Nc2cccc(SC)c2)CC1 (configuration not stated),-13,104,113,10,.,.,.
CN(CC(=O)NCc1ccccn1)S(=O)(=O)c1ccc2ccccc2c1,11,135*,111,0,100,2,95
COC(=O)c1c(NC(=O)CN(c2ccccc2)S(C)(=O)=O)sc2c1CCCC2,2,161*,108,2,98,-6,100

# Assay outcomes (PubChem)
